# Experimental data as given in ChEMBL document CHEMBL3988442, “University of Dundee, Small-Polar-MMV Screening Library” (2021).
# Screen size: about 48,000 compounds; about 13,000 (27%) showed an effect of 50% or more. The list shows a part of the results.
# System: Wolbachia pipientis
# Test: Anti-Wolbachia Cell-Based Screen
# Assay type: functional
# Parameters: scale not given: in the data most compounds retested in dose-response had high values
# Conditions: 5 µM
row,Compound,Percent Effect [%]
1,CCCS(=O)(=O)N1CCC2(CCCN(Cc3cccc(F)c3F)C2=O)C1 (centres undefined),-35.96
2,CCN(CC)C(=O)c1nnn(-c2ccc(C)cc2)c1C1CC1,-3.028
3,COCCN1CCO[C@@H]2CN(C(=O)COc3ccc(C)cc3)C[C@@H]2C1.O=C(O)C(F)(F)F,-10.88
4,COCCNC(=O)C[C@@H]1COC[C@H]2CN(C(=O)COC)C[C@@H]12,99.69
5,COc1ccc(C)cc1-c1csc(Cn2ccc(=O)[nH]c2=O)n1,-13.88
6,COCC(c1cccc(C(F)(F)F)c1)N(C)C(=O)c1cc(C)no1 (centres undefined),-19.18
7,CC(C)N(C)Cc1cnc2n1CCN(Cc1cccc(C#N)c1)C2,113.4
8,CNC(=O)CCC(=O)N1CCOC(c2ccc3cc(OC)ccc3c2)C1 (centres undefined),9.004
9,CC1CN(C(=O)CN(Cc2ccccc2)C2CC2)CCO1 (centres undefined),126.4
10,COCCOCCC(=O)Nc1c(-c2ccc(F)cc2)ncn1C,-3.986
11,CCN(CC1CCOC1)C(=O)NCc1ccc(-n2cncn2)nc1 (centres undefined),19.04
12,O=C1OCCN1Cc1cc(C(F)(F)F)ccc1F,-10.76
13,CC1CCCCN1C1CN(c2nc(C3CCCC3)nc3c2cnn3C)C1 (centres undefined),0.03102
14,N#Cc1cc(Br)ccc1NC1CCN(CC(N)=O)CC1,-6.071
15,O=C1CCSCC(C(=O)N2CCOCC2)N1 (centres undefined),-11.6
16,CN(C)C(=O)CN1CC[C@H]2CN(C3CCOCC3)C[C@@H]2C1=O.O=C(O)C(F)(F)F,-33.67
17,Cn1cnnc1C1CCCN(C(=O)c2cc(-c3ccccc3)on2)C1 (centres undefined),103.3
18,Cc1n[nH]c(C2CN(C(=O)c3ccnc(C4CC4)n3)CCO2)n1 (centres undefined),-13.72
19,Cc1occc1C(=O)N1CCC2(CCN(Cc3ccccn3)C2=O)C1.O=C(O)C(F)(F)F (centres undefined),103.9
20,CC(C)c1nc(CN2CCCC(O)C2)cs1 (centres undefined),12.3
21,COc1ccc(CN(C)[C@@H]2CN(C(=O)c3cccnc3)C[C@H]2O)cc1,87.24
22,CSCC(=O)N[C@H]1CN(CC2CCOCC2)C[C@@H]1c1ccccc1,6.905
23,COc1ccc(-c2cc(C3CCOC3)c(C#N)c(N)n2)cn1 (centres undefined),-5.09
24,Fc1cnc(N2CCCn3c(CN4CCOCC4)nnc3C2)nc1.O=C(O)C(F)(F)F.O=C(O)C(F)(F)F,-2.409

row,Compound,Percent Effect [%]
1,CC(=O)N1CCO[C@@H]2CN(S(=O)(=O)c3ccc(C)cc3)CC[C@@H]2C1,106.7
2,CC(=O)NCCC(=O)NCc1cccnc1-n1cnc2ccccc21,-3.508
3,CC(C(=O)Nc1cccc(N2CCCCC2)c1)n1cncn1 (centres undefined),4.529
4,CCC[C@@H]1CN(Cc2cnc3c(S(C)(=O)=O)cnn3c2)C[C@H]1N(C)C,-11.35
5,CC(C)NC(=O)CCNC(=O)CCc1cc(Br)cs1,-10.2
6,Cc1cc(CN2CCN(C(=O)c3sccc3C3CC3)CC2)on1,-1.767
7,CCN1CCN(C)C2(CCN(C(=O)CC(F)(F)F)CC2)C1=O,118.4
8,O=C(c1ccco1)N1CCC2(CCOC2)C1 (centres undefined),5.675
9,CC(C)(C)[S+]([O-])CCNC(=O)c1ccc(Cl)c2cccnc12 (centres undefined),-0.5335
10,Cc1cccc(CO[C@@H]2CC[C@H]3[C@H]2OCCN3Cc2cc(C)on2)n1.O=C(O)C(F)(F)F.O=C(O)C(F)(F)F,-3.201
11,CN(CCNS(C)(=O)=O)C(=O)c1ccc(Cl)c(Cl)c1,2.263
12,COc1ccc(N2CCN(C(=O)CCn3nnnc3C)CC2(C)C)cc1,5.117
13,Cc1nn(C)c(C)c1C1CCCN1C(=O)c1ccnc(N(C)C)c1 (centres undefined),114
14,O=C(c1ccco1)N1Cc2cnn(CC3CC3)c2C(COCC2CC2)C1 (centres undefined),105.1
15,Cc1ccccc1OCCCNC(=O)C1(C)CC(=O)N2C=CC=CC2=N1 (centres undefined),112.8
16,Cc1ccc(C(C(=O)O)N(C)CCCN2CCOCC2)c(C)c1 (centres undefined),-9.259
17,CC(C)N(C)[C@@H]1CCN(Cc2ccco2)[C@H]1Cc1ccccc1,2.864
18,COCC1CN(Cc2csc(C)n2)Cc2nccn2C1.O=C(O)C(F)(F)F (centres undefined),-4.637
19,CN1CCN(C(=O)NCCNc2ncccn2)Cc2ccccc21,4.872
20,Cc1cccc(Oc2ccccc2CNC(=O)C2CCNC(=O)C2)c1 (centres undefined),104.5
21,CCN(CC)c1ccc2ccc(C(=O)NC3CC3)cn12,-16.69
22,CNS(=O)(=O)CCCN1CCCCCC1c1ccc(C)o1 (centres undefined),-40.39
23,CCN1CC2(CCC1=O)CCN(Cc1nncn1C)CC2,-22.02
24,CC(C)C1CN(c2ncc(F)cn2)CCC(=O)N1Cc1ccc(F)cc1 (centres undefined),23.16

row,Compound,Percent Effect [%]
1,CC1CN(C(=O)c2ccnc(-n3cncn3)c2)c2ccccc2S1 (centres undefined),-6.511
2,CC1CN(Cc2noc(C3CC3)n2)CCN1Cc1nccn1C (centres undefined),-7.382
3,CN(C(=O)c1cccc(NCc2cccs2)c1)C(C1CC1)C1CC1,113
4,COc1c(-c2ccc(O)cc2)oc2cc(O)cc(O)c2c1=O [ISOKAEMPFERIDE],3.468
5,CC(O)CN1CCN(Cc2coc(-c3ccc(Cl)cc3)n2)CC1 (centres undefined),105.9
6,CC(=O)N1CCN(c2ccccc2CNc2ccc3[nH]ncc3c2)CC1,-1.242
7,CC(C)(C)n1cc(C(=O)N2CCCN(Cc3cccs3)CC2)cn1,-3.981
8,CCC[C@H]1CN(Cc2cncn2C)C[C@@H]1NC(=O)C1(COC)CCC1,-8.158
9,CC(c1ncc(C(C)(C)C)o1)N1CCN(c2ccncc2)CC1 (centres undefined),-9.491
10,CCOc1ccc(-c2ccnc(CC)n2)cc1C(=O)O,-9.54
11,O=C(CCNC1(c2nccs2)CCCC1)N1CCOCC1,-14.98
12,COC[C@@]12CCC[C@@H]1CN(C(=O)COc1ccccc1OC)C2,104.3
13,CCN1CCN(c2ccc(C(=O)NCCn3ccnc3)cc2F)CC1,-30.24
14,Cc1noc([C@H]2CC[C@@H]3[C@@H](CCN3S(C)(=O)=O)O2)n1,5.645
15,COc1cc2c(cc1CN1C[C@@H](CN3CCOCC3)[C@@H](CO)C1)CCC2,3.11
16,COCc1cn(CC2CCN(Cc3c(C)[nH]c4ccccc34)CC2)nn1,121.8
17,Cc1cc(CN2CCC(c3cc(Cc4ccccc4)n[nH]3)CC2)[nH]n1,25.91
18,Cc1noc(C)c1CN1CCc2ncnc(-c3cccnc3)c2CC1.O=C(O)C(F)(F)F.O=C(O)C(F)(F)F,104.6
19,CNC(=O)[C@@H]1COC[C@H]2CN(C(=O)c3ccc(C)c(C)c3)C[C@H]21,-0.6496
20,O=C(NCc1cccc2cccnc12)N1CCC(n2cncn2)CC1,-5.707
21,Cc1ccsc1CNC(=O)NC(C)c1ccc2c(c1)CCC(=O)N2 (centres undefined),96.96
22,COc1ncccc1CN1CCC2(CCCN2S(C)(=O)=O)CC1.O=C(O)C(F)(F)F.O=C(O)C(F)(F)F,2.287
23,N#CCCN(CC1CCCO1)C(=O)c1ccc(C#N)cc1 (centres undefined),122.3
24,Cc1ccc(NC2CCN(C(=O)COCC(F)(F)F)CC2)nn1,-5.027

row,Compound,Percent Effect [%]
1,Cc1nc(C)n(C2CCCN(C(=O)c3cn4c(C)cccc4n3)C2)n1 (centres undefined),8.927
2,CC(=O)N1CCC(N2CCOC[C@H]2c2nc(C(C)(C)C)c[nH]2)CC1,-20.09
3,Cn1c(SCC(O)COCc2ccccc2Cl)nnc1C1CC1 (centres undefined),-19.68
4,CO[C@H]1CC[C@H]2[C@H]1OCCN2Cc1ccc(F)cc1.O=C(O)C(F)(F)F,91.7
5,CC(C)(C)C(=O)CN1Cc2ccccc2NCCC1=O,87.13
6,CCOCC1COCCC12CCN(C(=O)CC1=CCCCC1)CC2 (centres undefined),-10.97
7,COc1ncccc1NC(=O)N(Cc1ccco1)C1CC1,106.8
8,O=C(Cc1ccccc1Cl)N1CCCC(n2cncn2)C1 (centres undefined),-8.361
9,O=C(NCC1CCSCC1)N(CCCO)C1CCc2ccccc21 (centres undefined),6.335
10,CN(C)C(C(=O)N1CC(Oc2ccccc2F)C1)c1ccc(F)cc1 (centres undefined),10.57
11,O=C(O)C(F)(F)F.O=C(O)C(F)(F)F.c1cnc(N2CCOC3(CCCN(c4cnccn4)C3)C2)nc1 (centres undefined),-4.65
12,Cn1cc(S(=O)(=O)N2CCCC2Cn2ccnc2)cn1 (centres undefined),-1.128
13,CC(C)C(O)C1(CNC(=O)Nc2ccc(CN3CCOC3=O)cc2)CC1 (centres undefined),-15.4
14,CC1CN(C)c2ccccc2CN1C(=O)NCc1ccon1 (centres undefined),0.2534
15,O=C(O)C(F)(F)F.O=C(O)C(F)(F)F.c1cncc(COCC2CC[C@H]3[C@H](CCN3CC3CCOCC3)O2)c1 (some centres undefined),-3.08
16,CS(=O)(=O)CCC(=O)N1CCC2(CCCN(C3CCOCC3)C2=O)C1 (centres undefined),-5.583
17,Cc1cc(=O)n(C)cc1NC(=O)Cc1ccc(C(F)(F)F)cc1,-20.5
18,CN(C)C(=O)[C@@H]1C[C@@H]2CCN(C3CCOCC3)C[C@@H]2O1,104.3
19,CC(C1CC1)N(C)Cc1nnc(-c2ccco2)o1 (centres undefined),-0.554
20,O=C(NCCC(=O)N1CCCC1)c1nn(-c2ccccc2F)cc1O,-1.899
21,COc1ccc(S(=O)(=O)N2CCC(OCc3ccccn3)C2)cc1Br (centres undefined),4.781
22,Cn1ccnc1C(=O)N1CCC2(CCN2Cc2ccc(F)cc2)C1.O=C(O)C(F)(F)F (centres undefined),107.3
